Measurements reported in PubChem BioAssay (NCATS).
Values joined by “and” are separate entries in the source; they are usually repeats but may differ in a detail not shown here. Equal values may be shown once. Records with an inconclusive call do not appear. Active and inactive are the calls of the source. Unless noted, calls follow the shape of the dose curve; as a rule, active = well fitted curve in the direction sought with a large enough effect; inconclusive = small, poorly fitted or top-dose-only effect, or another doubt; inactive = no such curve, though single readings can be large; an effect the other way counts as inactive or inconclusive.

Assays:
[1] = molecular target: ATP-dependent 6-phosphofructokinase (Trypanosoma brucei brucei) (UniProt O15648); experiment: qHTS Assay to Find Inhibitors of T. brucei phosphofructokinase: hit validation (AID 492961);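 also: luminescence reports ADP formed as PFK phosphorylates fructose-6-phosphate with ATP; % is scaled to controls: 0 for no effect and ±100 for the full control effect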
ATP-dependent 6-phosphofructokinase (Trypanosoma brucei brucei), sequence (O15648 whole entry, looked up): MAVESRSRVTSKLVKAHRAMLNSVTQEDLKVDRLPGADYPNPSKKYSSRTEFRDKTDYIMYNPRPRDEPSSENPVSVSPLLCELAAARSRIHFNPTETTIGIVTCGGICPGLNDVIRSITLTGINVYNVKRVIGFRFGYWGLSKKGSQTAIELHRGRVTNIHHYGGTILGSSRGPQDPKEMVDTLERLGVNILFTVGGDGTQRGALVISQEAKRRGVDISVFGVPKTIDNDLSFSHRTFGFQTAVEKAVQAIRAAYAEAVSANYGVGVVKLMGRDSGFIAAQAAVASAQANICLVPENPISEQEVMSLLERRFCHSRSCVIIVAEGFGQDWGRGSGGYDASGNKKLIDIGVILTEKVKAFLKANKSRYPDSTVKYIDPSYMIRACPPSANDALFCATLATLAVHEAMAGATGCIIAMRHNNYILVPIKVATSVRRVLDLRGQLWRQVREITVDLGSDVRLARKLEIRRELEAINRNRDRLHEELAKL
Procedure, shortened: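 Reaction: 0.1 M triethanolamine pH 8.0, 5 mM MgCl2, F6P 0.5 mM, ATP 0.1 mM, PFK 1.25 nM, 45 min RT. Read-out: ADP-Glo luminescence. Analysis: concentration-response fits, classed by r2 and efficacy.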

[2] = molecular target: Ubiquitin carboxyl-terminal hydrolase 1 (Homo sapiens) (UniProt O94782); experiment: Inhibitors of USP1/UAF1: Pilot qHTS (AID 504865);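 also: rhodamine fluorescence freed from ubiquitin-rhodamine substrate followed over time; top concentration of the series differs between compounds; % is scaled to controls: 0 for no effect and ±100 for the full control effect; nearly all actives have a fitted effect of over 35% in size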
Ubiquitin carboxyl-terminal hydrolase 1 (Homo sapiens), sequence (O94782 whole entry, looked up): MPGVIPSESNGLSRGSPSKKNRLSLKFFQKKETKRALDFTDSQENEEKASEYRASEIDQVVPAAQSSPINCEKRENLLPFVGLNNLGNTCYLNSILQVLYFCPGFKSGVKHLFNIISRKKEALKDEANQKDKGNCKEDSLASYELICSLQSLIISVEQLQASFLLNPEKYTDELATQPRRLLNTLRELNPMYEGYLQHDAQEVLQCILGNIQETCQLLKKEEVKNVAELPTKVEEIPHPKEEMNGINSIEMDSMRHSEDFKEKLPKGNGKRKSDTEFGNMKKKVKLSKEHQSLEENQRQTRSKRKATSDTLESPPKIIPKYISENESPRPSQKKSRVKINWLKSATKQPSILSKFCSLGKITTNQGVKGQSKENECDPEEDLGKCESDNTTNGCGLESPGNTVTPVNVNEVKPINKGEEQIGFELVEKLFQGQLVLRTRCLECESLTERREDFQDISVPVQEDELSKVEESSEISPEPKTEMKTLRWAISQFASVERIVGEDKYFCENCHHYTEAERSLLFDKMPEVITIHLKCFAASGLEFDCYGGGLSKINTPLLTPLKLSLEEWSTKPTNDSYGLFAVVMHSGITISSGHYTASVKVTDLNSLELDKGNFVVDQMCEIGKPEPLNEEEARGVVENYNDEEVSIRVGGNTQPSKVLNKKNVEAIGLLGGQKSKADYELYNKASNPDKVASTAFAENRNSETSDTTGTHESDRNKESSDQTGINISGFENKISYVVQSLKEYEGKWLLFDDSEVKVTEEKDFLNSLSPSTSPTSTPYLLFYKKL
Procedure, shortened: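 Deubiquitinase activity followed as kinetic rhodamine fluorescence release from 150 nM Ub-Rho. 1 nM USP1/UAF1 with compound, after 15 min room-temperature preincubation, in HEPES pH 7.8 buffer containing TCEP, EDTA, BSA and Tween-20.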

[3] = molecular target: Luciferin 4-monooxygenase (Photinus pyralis) (UniProt P08659); experiment: Biochemical firefly luciferase enzyme assay for NPC (AID 624030); also: potency is read from the fitted curve at half-maximal effect; nearly all actives have a fitted effect of over 70% in size
Luciferin 4-monooxygenase (Photinus pyralis), sequence (P08659 whole entry, looked up): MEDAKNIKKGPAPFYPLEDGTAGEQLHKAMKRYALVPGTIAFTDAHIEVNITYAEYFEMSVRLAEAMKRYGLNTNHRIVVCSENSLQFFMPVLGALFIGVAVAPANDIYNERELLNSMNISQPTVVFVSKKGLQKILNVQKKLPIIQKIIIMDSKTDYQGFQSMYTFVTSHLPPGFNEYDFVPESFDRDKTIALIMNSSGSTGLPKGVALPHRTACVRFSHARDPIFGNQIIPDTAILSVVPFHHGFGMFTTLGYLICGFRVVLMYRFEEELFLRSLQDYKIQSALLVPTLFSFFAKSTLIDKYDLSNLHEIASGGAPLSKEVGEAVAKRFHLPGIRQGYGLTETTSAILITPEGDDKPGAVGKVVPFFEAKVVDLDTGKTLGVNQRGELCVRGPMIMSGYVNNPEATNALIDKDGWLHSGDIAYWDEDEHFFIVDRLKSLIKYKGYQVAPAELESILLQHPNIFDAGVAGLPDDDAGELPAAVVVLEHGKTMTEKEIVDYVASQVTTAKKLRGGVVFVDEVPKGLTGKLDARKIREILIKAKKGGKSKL
Procedure, shortened: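 Counter-screen for direct inhibition of the luciferase enzyme by approved-drug library compounds, run at 10 nM enzyme in 50 mM Tris acetate (final). Luminescence was read within 5 min of enzyme-buffer addition and normalized to PTC124 versus DMSO (0%).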

[4] = S16 Schwann cell viability assay (CellTiter-Glo assay) (AID 624031);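 also: native untransfected S16 rat Schwann cells; cellular ATP luminescence as a viability measure; plate controls were DMSO-treated cells for no effect and cell-free wells for full effect; nearly all actives have a fitted effect of over 70% in size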
Procedure, shortened: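 Cells were seeded at 500-750 per well in phenol red-free DMEM with 10% FBS and left overnight. Compounds or DMSO were pinned in, incubation ran 24 h at 37 °C/5% CO2, then CellTiter-Glo reagent was added and luminescence measured.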

[5] = S16 Schwann cell PMP22 intronic element firefly luciferase assay (AID 624032);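 also: plate controls were DMSO for no effect and PTC124 positive control mean for full effect; nearly all actives have a fitted effect of over 30% in size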
Procedure, shortened: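 Rat S16 Schwann cells stably carrying a PMP22 intronic element-driven Fluc reporter were seeded overnight, then exposed to compounds for 24 h at 37 °C. Luminescence was normalized to PTC124 (positive control) and DMSO (0% activity).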

[6] = S16 Schwann cell PMP22 intronic element beta-lactamase assay (AID 624044; calls by dose curve;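 also: 0% = DMSO and -100% = potassium clavulanate positive control; nearly all actives have a fitted effect of over 15% in size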)
Procedure, shortened: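 Rat S16 Schwann cells with beta-Lac driven by a PMP22 intronic element, compound-treated 24 h at 37 °C. LiveBLAzer FRET B/G read: 460 nm normalized to potassium clavulanate vs DMSO; 535 nm FRET as viability; concentration-effect curves classified.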

[7] = qHTS to identify inhibitors of the type 1 interferon - major histocompatibility complex class I in skeletal muscle: primary screen against the NCATS Mechanism Interrogation Plate v5.0 (MIPE) Libary (AID 1347411);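 also: plate controls were vehicle for no effect and reference inhibitor for full effect; nearly all actives have a fitted effect of over 65% in size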
Procedure, shortened: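 Luminescence from HiBiT-tagged endogenous HLA-B*08:01 served as the MHC class I read-out. CRISPR-engineered C25cl48 human myoblasts received 4.0 ng/ml IFN-beta plus compound for 24 hrs, with an 11-point, 1:3 series topping at 46 uM final.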

[8] = Primary qHTS for inhibitors of nuclear receptor binding SET domain protein 2 (NSD2) in an isogenic RCH-ACV NSD2 p.E1099K mutant (9B) (AID 1645876); also: % is scaled to controls: 0 for no effect and ±100 for the full control effect; nearly all actives have a fitted effect of over 70% in size
[9] = molecular target: Rap guanine nucleotide exchange factor 3 (Homo sapiens) (UniProt O95398); experiment: Confirmatory qHTS for antagonist of cAMP-regulated guanine nucleotide exchange factor 3 (EPAC1) (AID 1645880);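 also: plate controls were DMSO only for no effect and full effect of the ATA control for full effect; nearly all actives have a fitted effect of over 55% in size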
Rap guanine nucleotide exchange factor 3 (Homo sapiens), sequence (O95398 whole entry, looked up): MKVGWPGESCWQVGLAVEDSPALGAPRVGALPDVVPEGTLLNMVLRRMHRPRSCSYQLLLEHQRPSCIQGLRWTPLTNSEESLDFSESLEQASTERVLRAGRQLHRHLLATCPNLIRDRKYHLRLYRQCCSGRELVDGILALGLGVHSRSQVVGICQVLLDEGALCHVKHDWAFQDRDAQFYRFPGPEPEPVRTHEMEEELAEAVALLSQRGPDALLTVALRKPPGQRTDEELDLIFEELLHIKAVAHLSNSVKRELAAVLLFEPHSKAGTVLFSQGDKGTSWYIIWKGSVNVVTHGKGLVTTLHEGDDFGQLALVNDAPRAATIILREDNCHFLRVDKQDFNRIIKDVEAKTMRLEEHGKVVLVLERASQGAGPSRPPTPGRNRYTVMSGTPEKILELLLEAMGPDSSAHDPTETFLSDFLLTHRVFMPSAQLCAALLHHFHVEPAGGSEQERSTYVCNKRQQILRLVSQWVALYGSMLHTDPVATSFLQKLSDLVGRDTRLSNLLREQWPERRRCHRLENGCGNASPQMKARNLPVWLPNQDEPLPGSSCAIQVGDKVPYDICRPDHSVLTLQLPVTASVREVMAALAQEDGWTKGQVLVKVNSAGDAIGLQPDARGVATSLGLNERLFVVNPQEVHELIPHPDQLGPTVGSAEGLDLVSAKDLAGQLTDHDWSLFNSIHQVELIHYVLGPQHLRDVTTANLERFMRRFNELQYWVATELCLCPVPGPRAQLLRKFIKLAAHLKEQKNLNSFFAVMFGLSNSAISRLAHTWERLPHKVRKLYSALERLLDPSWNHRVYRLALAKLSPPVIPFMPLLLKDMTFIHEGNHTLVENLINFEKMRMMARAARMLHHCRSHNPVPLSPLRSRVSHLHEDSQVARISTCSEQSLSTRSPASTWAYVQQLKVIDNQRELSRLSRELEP
Procedure, shortened: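 Nucleotide exchange uses 100 nM EPAC1, 250 nM RAP1B-BODIPY-GDP and 50 uM GDP, with compounds in a concentration-titration series. After 5 min at room temperature, fluorescence (480 nm ex/540 nm em) is read every 5 min for 30 min. Data are normalized to control ATA and DMSO.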

[10] = molecular target: Rap guanine nucleotide exchange factor 3 (Homo sapiens) (UniProt O95398); experiment: Confirmatory qHTS for agonist of cAMP-regulated guanine nucleotide exchange factor 3 (EPAC1) (AID 1645881);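 also: EPAC1 catalysed release of BODIPY-GDP from Rap1B seen as fluorescence loss; 100% = effect of cAMP agonist control; nearly all actives have a fitted effect of over 75% in size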
[11] = molecular target: Rap guanine nucleotide exchange factor 4 (Homo sapiens) (UniProt Q8WZA2); experiment: Confirmatory qHTS for agonist of cAMP-regulated guanine nucleotide exchange factor 4 (EPAC2) (AID 1645884);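 also: nucleotide exchange releases bodipy-GDP from Rap1 and this lowers its fluorescence; % is scaled to controls: 0 for no effect and ±100 for the full control effect; nearly all actives have a fitted effect of over 65% in size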
Rap guanine nucleotide exchange factor 4 (Homo sapiens), sequence (Q8WZA2 whole entry, looked up): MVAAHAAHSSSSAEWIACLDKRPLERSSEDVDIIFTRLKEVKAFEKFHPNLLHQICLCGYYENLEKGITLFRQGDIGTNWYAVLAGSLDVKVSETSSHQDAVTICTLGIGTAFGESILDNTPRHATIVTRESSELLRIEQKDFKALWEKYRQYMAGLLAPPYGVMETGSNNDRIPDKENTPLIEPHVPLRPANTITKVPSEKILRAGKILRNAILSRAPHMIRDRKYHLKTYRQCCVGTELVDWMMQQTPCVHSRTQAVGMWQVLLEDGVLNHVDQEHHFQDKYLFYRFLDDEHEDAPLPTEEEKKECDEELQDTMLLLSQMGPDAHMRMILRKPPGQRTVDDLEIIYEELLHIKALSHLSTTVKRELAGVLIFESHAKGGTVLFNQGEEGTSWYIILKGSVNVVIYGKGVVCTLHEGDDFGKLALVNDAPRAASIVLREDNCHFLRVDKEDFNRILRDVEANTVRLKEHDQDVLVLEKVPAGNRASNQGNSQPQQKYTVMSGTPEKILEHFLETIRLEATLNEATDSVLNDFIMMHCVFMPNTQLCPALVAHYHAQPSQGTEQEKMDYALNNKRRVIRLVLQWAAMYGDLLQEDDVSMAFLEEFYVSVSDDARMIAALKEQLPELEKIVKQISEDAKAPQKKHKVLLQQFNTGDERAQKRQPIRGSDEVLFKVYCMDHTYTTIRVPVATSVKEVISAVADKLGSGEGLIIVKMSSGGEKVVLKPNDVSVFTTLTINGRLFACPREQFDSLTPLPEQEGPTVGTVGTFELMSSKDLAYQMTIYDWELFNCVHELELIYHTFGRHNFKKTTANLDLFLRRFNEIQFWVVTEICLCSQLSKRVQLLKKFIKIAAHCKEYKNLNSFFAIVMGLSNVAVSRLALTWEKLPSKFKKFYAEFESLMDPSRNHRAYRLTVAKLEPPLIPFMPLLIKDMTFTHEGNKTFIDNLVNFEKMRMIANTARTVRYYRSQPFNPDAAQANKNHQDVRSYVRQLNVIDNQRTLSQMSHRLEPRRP

[12] = molecular target: Rap guanine nucleotide exchange factor 4 (Homo sapiens) (UniProt Q8WZA2); experiment: Confirmatory qHTS for antagonist of cAMP-regulated guanine nucleotide exchange factor 4 (EPAC2) (AID 1645885); also: % is scaled to controls: 0 for no effect and ±100 for the full control effect; nearly all actives have a fitted effect of over 25% in size
[13] = molecular target: Rap guanine nucleotide exchange factor 3 (Homo sapiens) (UniProt O95398); experiment: Counterscreen qHTS for antagonist of cAMP-regulated guanine nucleotide exchange factor 3 (EPAC1) (AID 1645888);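 also: fluorescence loss as bound BODIPY-GDP is released from Rap1B; % of control where 0% means no effect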
Procedure, shortened: (§1)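 Measured: fluorescence of BODIPY-GDP bound to Rap1B, which falls as exchange proceeds. Conditions include 50 uM competing GDP, 5 and 30 min reads, and a later cAMP challenge for antagonist detection.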

[14] = molecular target: Rap guanine nucleotide exchange factor 3 (Homo sapiens) (UniProt O95398); experiment: Counterscreen qHTS for agonist of cAMP-regulated guanine nucleotide exchange factor 3 (EPAC1) (AID 1645889); also: % of control where 0% means no effect; nearly all actives have a fitted effect of over 40% in size
Procedure, shortened: as §1

[15] = molecular target: Glutathione peroxidase 1 (Homo sapiens) (UniProt P07203); experiment: Primary qHTS Assay for Inhibitors of Recombinant Selenoprotein Glutathione Peroxidase 1 (GPX1) (AID 1845191); also: potency is read from the fitted curve at half-maximal effect; nearly all actives have a fitted effect of over 65% in size
Glutathione peroxidase 1 (Homo sapiens), sequence (P07203 whole entry, looked up): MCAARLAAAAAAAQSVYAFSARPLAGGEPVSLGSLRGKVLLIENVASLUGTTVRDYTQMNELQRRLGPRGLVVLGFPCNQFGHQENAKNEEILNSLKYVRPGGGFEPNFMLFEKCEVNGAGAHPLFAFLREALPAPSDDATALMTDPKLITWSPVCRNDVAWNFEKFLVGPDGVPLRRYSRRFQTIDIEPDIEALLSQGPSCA
Procedure, shortened: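 Recombinant GPX1 (10 nM final) was preincubated with compound for 30 min at room temperature, then reacted with 1 mM GSH, 0.5 mM CHP, 0.5 mM NADPH and 100 nM glutathione reductase; NADPH fluorescence (340/450 nm) was read at 0 and 15 min.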

[16] = molecular target: Phospholipid hydroperoxide glutathione peroxidase GPX4 (Homo sapiens) (UniProt P36969); experiment: Primary qHTS Assay for Inhibitors of Recombinant Selenoprotein Glutathione Peroxidase 4 (GPX4) (AID 1845192); settings: outcome: dose series up to 50 µM unless noted; also: potency is read from the fitted curve at half-maximal effect; nearly all actives have a fitted effect of over 65% in size
Phospholipid hydroperoxide glutathione peroxidase GPX4 (Homo sapiens), sequence (P36969 whole entry, looked up): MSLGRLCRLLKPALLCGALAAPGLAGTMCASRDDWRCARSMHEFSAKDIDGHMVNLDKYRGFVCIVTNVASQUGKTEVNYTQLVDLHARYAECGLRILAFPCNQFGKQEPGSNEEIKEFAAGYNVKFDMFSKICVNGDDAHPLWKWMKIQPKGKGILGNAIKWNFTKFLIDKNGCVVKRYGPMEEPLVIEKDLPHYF
Procedure, shortened: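 GR-coupled readout: 100 nM GR, 1 mM GSH, 0.5 mM NADPH; NADPH fluorescence (ex 340/em 450 nm) read at t=0 and after 15 min RT. GPX4 200 nM, preincubated 30 min with compound; substrate 0.5 mM CHP.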

[17] = qHTS drug screen for cell cycle checkpoint inhibitors in PARPi-resistant BRCA-mutant ovarian cancer cell lines. (AID 1963452; calls by dose curve); settings: PEO1/OlaR viability, CellTiter-Glo luminescence, 96 h, stronger effect = lower value
Procedure, shortened: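 PEO1, PEO4 and PEO1/OlaR ovarian cancer cells, 600 per well, exposed 96 h at 37C to a dilution series. Viability read by CellTiter-Glo luminescence, normalized to DMSO and empty wells; activity summarized as Z-AUC.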

[18] = qHTS profiling for inhibitors of Plasmodium falciparum proliferation (AID 504749);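 also: 0% = DMSO vehicle and full inhibition = artemisinin control; nearly all actives have a fitted effect of over 60% in size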; settings: P. falciparum in erythrocytes, SYBR Green DNA, 72 h; at 28.7 µM (top of the series); parasite line A
Procedure, shortened: (§2)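 Parasite proliferation within erythrocytes, 72 h exposure. Endpoint: SYBR Green I fluorescence after overnight lysis at room temperature. Controls: 0.29 uM artemisinin, DMSO.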

3D7 = experiment: as above; settings: P. falciparum in erythrocytes, SYBR Green DNA, 72 h; series mostly up to 28.7 µM
Procedure, shortened: as §2

7G8 = experiment: as above; settings: P. falciparum in erythrocytes, SYBR Green DNA, 72 h; series mostly up to 28.7 µM
Procedure, shortened: as §2

AA1029 = experiment: as above; settings: P. falciparum in erythrocytes, SYBR Green DNA, 72 h; series mostly up to 28.7 µM
Procedure, shortened: as §2

AS120 = experiment: as above; settings: P. falciparum in erythrocytes, SYBR Green DNA, 72 h; series mostly up to 28.7 µM
Procedure, shortened: as §2

ATS189 = experiment: as above; settings: P. falciparum in erythrocytes, SYBR Green DNA, 72 h; series mostly up to 28.7 µM
Procedure, shortened: as §2

ATS95 = experiment: as above; settings: P. falciparum in erythrocytes, SYBR Green DNA, 72 h; series mostly up to 28.7 µM
Procedure, shortened: as §2

C2A = experiment: as above; settings: P. falciparum in erythrocytes, SYBR Green DNA, 72 h; series mostly up to 28.7 µM
Procedure, shortened: as §2

CP185 = experiment: as above; settings: P. falciparum in erythrocytes, SYBR Green DNA, 72 h; series mostly up to 28.7 µM
Procedure, shortened: as §2

CP191 = experiment: as above; settings: P. falciparum in erythrocytes, SYBR Green DNA, 72 h; series mostly up to 28.7 µM
Procedure, shortened: as §2

CP192 = experiment: as above; settings: P. falciparum in erythrocytes, SYBR Green DNA, 72 h; series mostly up to 28.7 µM
Procedure, shortened: as §2

CP194 = experiment: as above; settings: P. falciparum in erythrocytes, SYBR Green DNA, 72 h; series mostly up to 28.7 µM
Procedure, shortened: as §2

CP201 = experiment: as above; settings: P. falciparum in erythrocytes, SYBR Green DNA, 72 h; series mostly up to 28.7 µM
Procedure, shortened: as §2

CP203 = experiment: as above; settings: P. falciparum in erythrocytes, SYBR Green DNA, 72 h; series mostly up to 28.7 µM
Procedure, shortened: as §2

CP211 = experiment: as above; settings: P. falciparum in erythrocytes, SYBR Green DNA, 72 h; series mostly up to 28.7 µM
Procedure, shortened: as §2

CP215 = experiment: as above; settings: P. falciparum in erythrocytes, SYBR Green DNA, 72 h; series mostly up to 28.7 µM
Procedure, shortened: as §2

CP217 = experiment: as above; settings: P. falciparum in erythrocytes, SYBR Green DNA, 72 h; series mostly up to 28.7 µM
Procedure, shortened: as §2

CP237 = experiment: as above; settings: P. falciparum in erythrocytes, SYBR Green DNA, 72 h; series mostly up to 28.7 µM
Procedure, shortened: as §2

CP238 = experiment: as above; settings: P. falciparum in erythrocytes, SYBR Green DNA, 72 h; series mostly up to 28.7 µM
Procedure, shortened: as §2

CP247 = experiment: as above; settings: P. falciparum in erythrocytes, SYBR Green DNA, 72 h; series mostly up to 28.7 µM
Procedure, shortened: as §2

CC(/C=C1\SC(=S)N(CC(=O)O)C1=O)=C\c1ccccc1
active: Potency [3] 6.42 µM | Potency [15] 7.28 µM and 3.21 µM | Potency [16] 12.8 µM and 12.6 µM
1.77: Z-AUC ([17]; measured here: PEO4 Z-AUC)
1.33: Z-AUC ([17]; measured here: PEO1 parental Z-AUC)
inactive: outcome [1] | Potency [2] | outcome [4] | Potency [5] | outcome [6] | Potency [7] | Potency [8] | Potency [9] | outcome [10] | outcome [11] | Potency [12] | outcome [13] | outcome [14] | Z-AUC [17] 1.25 | activity, negative = inhibition [18] -3.63% | Potency (3D7) | Potency (7G8) | Potency (AA1029) | Potency (AS120) | Potency (ATS189) | Potency (ATS95) | Potency (C2A) | Potency (CP185) | Potency (CP191) | Potency (CP192) | Potency (CP194) | Potency (CP201) | Potency (CP203) | Potency (CP211) | Potency (CP215) | Potency (CP217) | Potency (CP237) | Potency (CP238) | Potency (CP247)
